# Test results from PubChem BioAssay (Tox21).
# Results filed as inconclusive are left out. A call without a number means that no potency is given here. Active and inactive are the calls of the source. Unless noted, calls come from the whole dose curve; as a rule, active = well fitted curve in the direction sought with a large enough effect in the repeat runs; inconclusive = weak or mixed curves; inactive = no such curve, though single readings can be large; an effect the other way counts as inactive or inconclusive.
# How the values were obtained:
# [1] = biological target: Aryl hydrocarbon receptor (Homo sapiens) (UniProt P35869); test: qHTS assay to identify small molecule that activate the aryl hydrocarbon receptor (AhR) signaling pathway (AID 743085); note: nearly all actives have a fitted effect of over 15% in size; note: potency is the fitted concentration of half-maximal effect;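 for activation: HG2L7.5c1 human HepG2 liver cells with stably integrated DRE-driven firefly reporter; series mostly up to about 70 µM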
# Outline: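 Stably transfected human liver carcinoma cells (HG2L7.5c1; 20 DRE-firefly luciferase) were incubated 5 h, dosed, and kept 24 h at 37C. Agonism was scored from increased luciferase luminescence.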
# [2] = qHTS assay to identify small molecule that activate the aryl hydrocarbon receptor (AhR) signaling pathway - cell viability counter screen (AID 743086);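 note: HepG2 liver cells carrying the AhR DRE luciferase reporter; series mostly up to about 70 µM; nearly all actives have a fitted effect of over 45% in size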
# Outline: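 HepG2-AhR-luc (HG2L7.5c1) cells, 4000/well, were preincubated 5 h at 37C, exposed to compound in qHTS format for 24 hr at 37C, then given CellTiter-Fluor for 30 min; viability was read as fluorescence in the reporter wells.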
# [3] = biological target: Peroxisome proliferator-activated receptor gamma (Homo sapiens) (UniProt P37231); test: qHTS assay to identify small molecule agonists of the peroxisome proliferator-activated receptor gamma (PPARg) signaling pathway (AID 743094; active = well fitted activation curve with a large enough effect in the signal ratio in the repeat runs, not every such curve was filed as active; the % refers to the signal ratio)
# Outline: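 GeneBLAzer PPARg UAS-bla HEK293H cells were plated, rested 5 h, then exposed to compounds for 17 h at 37C. Beta-lactamase activity was read by LiveBLAzer B/G FRET substrate fluorescence after 1 h at room temperature.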
# [4] = qHTS assay to identify small molecule antagonists of the peroxisome proliferator-activated receptor gamma (PPARg) signaling pathway - cell viability counter screen (AID 743194); note: nearly all actives have a fitted effect of over 55% in size; note: potency is the fitted concentration of half-maximal effect
# Outline: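 PPARg-UAS-bla HEK293H cells were plated, rested 5 h at 37 C, then treated with compounds plus rosiglitazone (50 nM final) for 17 h at 37 C; viability was then read by CellTiter-Glo luminescence after 30 min at room temperature.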
# [5] = qHTS assay for small molecule agonists of the antioxidant response element (ARE) signaling pathway (AID 743202; active = well fitted activation curve with a large enough effect in the signal ratio in the repeat runs, not every such curve was filed as active; the % refers to the signal ratio; note: potency is the fitted concentration of half-maximal effect)
# Outline: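 Compounds delivered in DMSO to ARE-bla HepG2 cells (2,000 cells/well, pre-incubated 5 h) and left 16 h at 37 C. LiveBLAzer B/G FRET substrate then added for 2 h at RT before fluorescence reading.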
# [6] = qHTS assay for small molecule agonists of the antioxidant response element (ARE) signaling pathway - cell viability counter screen (AID 743203; calls by dose curve; note: nearly all actives have a fitted effect of over 55% in size; note: potency is the fitted concentration of half-maximal effect)
# Outline: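 ARE-bla HepG2 cells were plated, rested 5 h at 37C/5% CO2, then exposed to compounds in DMSO for 16 h. Viability was read as CellTiter-Glo luminescence after 30 min at room temperature, in the same wells as the ARE screen.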
# [7] = qHTS assay for small molecule activators of the heat shock response signaling pathway - cell viability counter screen (AID 743209); note: nearly all actives have a fitted effect of over 50% in size
# Outline: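 HSE-bla HeLa cells plated overnight, then exposed to Tox21 compounds (23 nL in DMSO) for 5 h at 37 C. After the bla reporter read, CellTiter-Glo was added in the same wells and luminescence read after 30 min at room temperature.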
# [8] = qHTS assay to identify small molecule agonists of the peroxisome proliferator-activated receptor delta (PPARd) signaling pathway - cell viability counter screen (AID 743211); note: nearly all actives have a fitted effect of over 55% in size; note: potency is the fitted concentration of half-maximal effect
# Outline: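 In the same wells used for beta-lactamase reporter measurement, cytotoxicity is scored by CellTiter-Glo. HEK293H PPARd-bla cells receive compound for 17 h at 37C following a 5 h settling period.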
# [9] = biological target: Peroxisome proliferator-activated receptor delta (Homo sapiens) (UniProt Q03181); test: qHTS assay to identify small molecule agonists of the peroxisome proliferator-activated receptor delta (PPARd) signaling pathway (AID 743212; calls by dose curve)
# Outline: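 A PPARd-bla HEK293H line with beta-lactamase under an Upstream Activator Sequence is treated with compounds at 37 C. Substrate loading for 2 h at room temperature precedes the fluorescence measurement.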
# [10] = qHTS assay to identify small molecule antagonists of the peroxisome proliferator-activated receptor delta (PPARd) signaling pathway - cell viability counter screen (AID 743213); note: nearly all actives have a fitted effect of over 50% in size; note: potency is the fitted concentration of half-maximal effect
# Outline: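 Cytotoxicity counter screen: CellTiter-Glo luminescence read 30 min after addition, in the same wells as the reporter assay. There, PPARd UAS-bla HEK293H cells (3000/well) were treated 17 h at 37 C with compound and 300 nM L165041.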
# [11] = qHTS assay to identify small molecule agonists of the farnesoid-X-receptor (FXR) signaling pathway - cell viability counter screen (AID 743218); note: nearly all actives have a fitted effect of over 45% in size; note: potency is the fitted concentration of half-maximal effect
# Outline: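 FXR-UAS-bla HEK 293T cells exposed to compounds for 16 h at 37C. Cytotoxicity read in the same wells by CellTiter-Glo luminescence after 30 min at room temperature, following the beta-lactamase FRET read.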
# [12] = qHTS assay to identify small molecule antagonists of the farnesoid-X-receptor (FXR) signaling pathway - cell viability counter screen (AID 743221; active = well fitted cell-killing curve with a large enough effect in the repeat runs, not every such curve was filed as active; note: nearly all actives have a fitted effect of over 50% in size; note: potency is the fitted concentration of half-maximal effect)
# Outline: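 Here viability was scored by luminescence after CellTiter-Glo addition to wells already read for beta-lactamase. Prior treatment: compound plus CDCA (50 uM final), 16 h, 37 C, HEK 293T FXR-bla cells.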
# [13] = biological target: Vitamin D3 receptor (Homo sapiens) (UniProt P11473); test: qHTS assay to identify small molecule agonists of the vitamin D receptor (VDR) signaling pathway (AID 743222; calls by dose curve)
# Outline: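 VDR-bla cells plated 4 h at 37 C, then exposed to compounds for 16 h at 37 C. Beta-lactamase reporter activity measured by fluorescence after 2 h room-temperature loading with LiveBLAzer B/G FRET substrate.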
# [14] = biological target: Vitamin D3 receptor (Homo sapiens) (UniProt P11473); test: qHTS assay to identify small molecule antagonists of the vitamin D receptor (VDR) signaling pathway (AID 743223; active = well fitted inhibition curve with a large enough effect in the signal ratio in the repeat runs, not every such curve was filed as active; the % refers to the signal ratio)
# Outline: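 Inhibition of agonist-driven VDR signalling is scored in VDR-bla cells: 3 nM final 1alpha,25-dihydroxyvitamin D3 plus compound, 16 h at 37C, then beta-lactamase detection by FRET substrate fluorescence after 2 h.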
# [15] = qHTS assay to identify small molecule agonists of the vitamin D receptor (VDR) signaling pathway - cell viability counter screen (AID 743224); note: nearly all actives have a fitted effect of over 50% in size; note: potency is the fitted concentration of half-maximal effect
# Outline: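 VDR-bla cells, 4 h after plating, exposed to compounds for 16 h at 37C; viability then read in the same wells as CellTiter-Glo luminescence after 30 min at room temperature, following the bla FRET read.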
# [16] = qHTS assay for small molecule activators of the heat shock response signaling pathway (AID 743210; active = well fitted activation curve with a large enough effect in the signal ratio in the repeat runs, with a control signal flat, not every such curve was filed as active; the % refers to the signal ratio;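 note: HeLa cells with beta-lactamase reporter driven by heat shock elements; series mostly up to about 63 µM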)
# Outline: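 Reporter gene assay: HeLa cells stably bearing an HSE-bla construct, compound treatment 5 h at 37 C, LiveBLAzer substrate 2.5 h at RT, fluorescence intensity.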
# [17] = biological target: Peroxisome proliferator-activated receptor delta (Homo sapiens) (UniProt Q03181); test: qHTS assay to identify small molecule antagonists of the peroxisome proliferator-activated receptor delta (PPARd) signaling pathway (AID 743215; active = well fitted inhibition curve with a large enough effect in the signal ratio in the repeat runs, not every such curve was filed as active; the % refers to the signal ratio;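 note: cells stimulated with agonist L165041 at 300 nM final during compound exposure; series mostly up to about 62 µM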)
# Outline: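 PPARd-bla HEK293H cells (UAS-bla reporter) preincubated 5 h, then given compound plus 300 nM final L165041 agonist for 17 h at 37 C. Beta-lactamase activity read by LiveBLAzer B/G FRET substrate fluorescence after 2 h at room temperature.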
# [18] = biological target: Bile acid receptor (Homo sapiens) (UniProt Q96RI1); test: qHTS assay to identify small molecule antagonists of the farnesoid-X-receptor (FXR) signaling pathway (AID 743217; active = well fitted inhibition curve with a large enough effect in the signal ratio in the repeat runs, not every such curve was filed as active; the % refers to the signal ratio)
# Outline: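 FXR-UAS-bla HEK 293T cells (beta-lactamase reporter) given compound plus chenodeoxycholic acid (50 uM final), 16 h at 37C. LiveBLAzer B/G FRET substrate added for 2 h at room temperature; fluorescence read.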
# [19] = biological target: Bile acid receptor (Homo sapiens) (UniProt Q96RI1); test: qHTS assay to identify small molecule agonists of the farnesoid-X-receptor (FXR) signaling pathway (AID 743220; active = well fitted activation curve with a large enough effect in the signal ratio in the repeat runs, not every such curve was filed as active; the % refers to the signal ratio)
# Outline: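 Beta-lactamase reporter under UAS control in GeneBLAzer FXR HEK 293T cells (5000/well) measured with LiveBLAzer FRET substrate after 2 h at room temperature. Compound exposure lasted 16 h at 37C.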
# [20] = biological target: Peroxisome proliferator-activated receptor gamma (Homo sapiens) (UniProt P37231); test: qHTS assay to identify small molecule antagonists of the peroxisome proliferator-activated receptor gamma (PPARg) signaling pathway (AID 743191; calls by dose curve; note: nearly all actives have a fitted effect of over 30% in size; note: potency is the fitted concentration of half-maximal effect)
# Outline: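 GeneBLAzer PPARg UAS-bla HEK293H cells carrying a UAS-driven beta-lactamase reporter were plated at 3000 cells/well, preincubated 5 h at 37C, then given compound for 17 h at 37C; LiveBLAzer B/G FRET substrate was read after 1 h at room temperature.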
# Chain of Bile acid receptor (Homo sapiens) (Q96RI1 whole entry, looked up): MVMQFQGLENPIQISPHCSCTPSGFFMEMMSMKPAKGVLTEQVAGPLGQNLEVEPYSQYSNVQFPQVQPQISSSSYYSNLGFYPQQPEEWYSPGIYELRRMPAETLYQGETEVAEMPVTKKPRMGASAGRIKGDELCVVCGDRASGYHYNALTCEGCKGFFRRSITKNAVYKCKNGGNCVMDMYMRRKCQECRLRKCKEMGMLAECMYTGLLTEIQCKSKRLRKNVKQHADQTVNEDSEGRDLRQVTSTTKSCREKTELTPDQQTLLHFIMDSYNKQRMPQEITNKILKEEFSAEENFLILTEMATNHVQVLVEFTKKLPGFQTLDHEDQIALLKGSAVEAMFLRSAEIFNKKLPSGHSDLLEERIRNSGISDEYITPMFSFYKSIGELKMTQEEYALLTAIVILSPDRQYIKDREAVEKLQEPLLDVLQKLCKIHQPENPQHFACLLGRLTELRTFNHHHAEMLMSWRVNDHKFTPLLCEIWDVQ
# Chain of Peroxisome proliferator-activated receptor gamma (Homo sapiens) (P37231 whole entry, looked up): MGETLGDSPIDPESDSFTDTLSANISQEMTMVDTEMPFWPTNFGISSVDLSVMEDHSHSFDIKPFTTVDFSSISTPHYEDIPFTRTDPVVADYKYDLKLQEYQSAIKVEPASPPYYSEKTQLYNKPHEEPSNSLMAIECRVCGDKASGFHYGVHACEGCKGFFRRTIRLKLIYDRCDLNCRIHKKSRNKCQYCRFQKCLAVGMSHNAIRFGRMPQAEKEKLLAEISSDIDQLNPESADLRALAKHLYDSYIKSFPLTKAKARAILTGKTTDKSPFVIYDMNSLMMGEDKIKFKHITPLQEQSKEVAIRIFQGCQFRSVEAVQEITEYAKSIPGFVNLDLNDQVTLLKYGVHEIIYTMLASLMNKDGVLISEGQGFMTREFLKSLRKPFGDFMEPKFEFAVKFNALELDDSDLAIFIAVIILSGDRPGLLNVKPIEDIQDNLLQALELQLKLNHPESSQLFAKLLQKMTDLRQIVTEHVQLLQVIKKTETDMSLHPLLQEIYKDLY
# Chain of Aryl hydrocarbon receptor (Homo sapiens) (P35869 whole entry, looked up): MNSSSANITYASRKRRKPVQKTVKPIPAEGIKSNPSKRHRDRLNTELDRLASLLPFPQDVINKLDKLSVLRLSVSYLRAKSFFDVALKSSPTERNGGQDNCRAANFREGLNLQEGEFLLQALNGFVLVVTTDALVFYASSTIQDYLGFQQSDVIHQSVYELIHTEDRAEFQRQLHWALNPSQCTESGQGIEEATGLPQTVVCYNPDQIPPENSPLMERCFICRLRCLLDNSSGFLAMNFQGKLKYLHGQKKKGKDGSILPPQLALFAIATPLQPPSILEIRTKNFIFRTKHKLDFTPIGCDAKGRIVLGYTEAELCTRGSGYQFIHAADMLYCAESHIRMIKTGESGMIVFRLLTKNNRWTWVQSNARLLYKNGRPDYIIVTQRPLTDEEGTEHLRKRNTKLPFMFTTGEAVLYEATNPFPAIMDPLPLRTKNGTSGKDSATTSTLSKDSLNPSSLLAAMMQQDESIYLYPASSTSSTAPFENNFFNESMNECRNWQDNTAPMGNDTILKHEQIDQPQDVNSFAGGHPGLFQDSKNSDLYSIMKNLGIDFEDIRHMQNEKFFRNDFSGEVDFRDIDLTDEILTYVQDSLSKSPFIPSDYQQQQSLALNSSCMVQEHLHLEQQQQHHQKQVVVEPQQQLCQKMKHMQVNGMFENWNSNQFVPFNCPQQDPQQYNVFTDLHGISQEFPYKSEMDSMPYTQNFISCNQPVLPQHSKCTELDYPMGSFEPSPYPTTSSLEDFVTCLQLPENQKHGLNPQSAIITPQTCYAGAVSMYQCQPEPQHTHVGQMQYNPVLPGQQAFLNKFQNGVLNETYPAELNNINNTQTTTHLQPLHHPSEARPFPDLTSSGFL
# Chain of Vitamin D3 receptor (Homo sapiens) (P11473 whole entry, looked up): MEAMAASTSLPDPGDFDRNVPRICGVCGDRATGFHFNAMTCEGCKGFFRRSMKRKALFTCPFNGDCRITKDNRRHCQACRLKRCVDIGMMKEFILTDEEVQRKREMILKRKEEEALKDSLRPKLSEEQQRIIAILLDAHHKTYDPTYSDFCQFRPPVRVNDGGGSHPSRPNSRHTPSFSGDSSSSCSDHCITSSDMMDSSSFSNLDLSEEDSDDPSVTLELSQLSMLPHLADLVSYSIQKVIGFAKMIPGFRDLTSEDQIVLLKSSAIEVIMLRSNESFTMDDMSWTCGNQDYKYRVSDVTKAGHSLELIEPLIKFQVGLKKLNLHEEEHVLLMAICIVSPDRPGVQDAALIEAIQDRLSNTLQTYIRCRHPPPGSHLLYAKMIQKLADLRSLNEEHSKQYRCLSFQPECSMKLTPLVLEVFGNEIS
# Chain of Peroxisome proliferator-activated receptor delta (Homo sapiens) (Q03181 whole entry, looked up): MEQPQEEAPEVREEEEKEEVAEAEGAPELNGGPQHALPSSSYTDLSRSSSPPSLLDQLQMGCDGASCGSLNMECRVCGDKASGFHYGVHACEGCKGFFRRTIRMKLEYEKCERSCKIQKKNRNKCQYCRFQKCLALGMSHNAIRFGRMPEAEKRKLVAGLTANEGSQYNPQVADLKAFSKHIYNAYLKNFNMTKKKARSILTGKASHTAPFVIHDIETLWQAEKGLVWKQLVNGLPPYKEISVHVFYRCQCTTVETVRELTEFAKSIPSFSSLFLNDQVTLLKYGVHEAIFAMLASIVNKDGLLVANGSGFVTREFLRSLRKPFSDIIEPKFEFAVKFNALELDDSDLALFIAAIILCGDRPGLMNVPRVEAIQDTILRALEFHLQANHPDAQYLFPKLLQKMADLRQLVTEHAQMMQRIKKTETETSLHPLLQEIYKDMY
SMILES,Potency [1],Potency [2],Potency [3],Potency [4],Potency [5],Potency [6],Potency [7],Potency [8],Potency [9],Potency [10],Potency [11],Potency [12],outcome [13],outcome [14],Potency [15],Potency [16],Potency [17],Potency [18],Potency [19],Potency [20]
CN1C(=O)CC(C)(c2ccccc2)C1=O (centres undefined),inactive,inactive,inactive,inactive,inactive,inactive,inactive,inactive,inactive,inactive,inactive,inactive,inactive,inactive,inactive,,,,,
Nc1ccc(S(=O)(=O)O)c(N)c1,inactive,inactive,inactive,inactive,inactive,,inactive,inactive,inactive,inactive,inactive,inactive,inactive,inactive,inactive,inactive,inactive,,,
CC[C@@H]([C@H](C)O)n1ncn(-c2ccc(N3CCN(c4ccc(OC[C@@H]5CO[C@@](Cn6cncn6)(c6ccc(F)cc6F)C5)cc4)CC3)cc2)c1=O,inactive,inactive,inactive,29.8 µM (active),10.6 µM (active),inactive,inactive,29.8 µM (active),,23.7 µM (active),29.8 µM (active),29.8 µM (active),inactive,inactive,inactive,,,,,
Nc1nccs1,inactive,inactive,inactive,inactive,inactive,inactive,inactive,inactive,inactive,inactive,inactive,inactive,inactive,inactive,inactive,,inactive,,,
CCCCC/C(=C\c1ccccc1)CO,inactive,inactive,inactive,,inactive,inactive,inactive,inactive,inactive,,inactive,inactive,inactive,inactive,,inactive,,inactive,inactive,
O=C(CS)OCCOC(=O)CS,inactive,inactive,inactive,inactive,inactive,inactive,inactive,inactive,inactive,inactive,inactive,inactive,inactive,inactive,inactive,,inactive,inactive,inactive,
CC(=O)OCC(=O)[C@H]1CC[C@H]2[C@@H]3CCC4=CC(=O)CC[C@]4(C)[C@H]3CC[C@]12C,inactive,inactive,inactive,inactive,,inactive,inactive,inactive,inactive,inactive,inactive,inactive,inactive,inactive,inactive,inactive,,inactive,inactive,
O=C(c1ccc(O)cc1)c1ccc(Cl)cc1,inactive,inactive,inactive,inactive,,inactive,inactive,inactive,,inactive,inactive,inactive,inactive,,inactive,inactive,,inactive,inactive,
CC(C)CCCCCCOC(=O)CCCCC(=O)OCCCCCCC(C)C,inactive,inactive,inactive,inactive,,inactive,inactive,inactive,inactive,inactive,inactive,inactive,inactive,inactive,inactive,inactive,inactive,inactive,inactive,
CO/N=C1\CN(c2nc3c(cc2F)c(=O)c(C(=O)O)cn3C2CC2)CC1CN (centres undefined),inactive,inactive,inactive,inactive,,inactive,inactive,inactive,inactive,inactive,inactive,inactive,,,inactive,inactive,inactive,inactive,inactive,
CC1=CC(O)CC(C)(C)C1 (centres undefined),inactive,inactive,inactive,inactive,inactive,,inactive,inactive,inactive,inactive,,inactive,inactive,inactive,inactive,inactive,,,,
CN(C(=O)C(Cl)Cl)c1ccc(OC(=O)c2ccco2)cc1,inactive,inactive,inactive,inactive,,inactive,inactive,inactive,inactive,inactive,inactive,inactive,inactive,,inactive,inactive,,inactive,inactive,
C1COCO1,inactive,inactive,inactive,,inactive,inactive,inactive,inactive,inactive,inactive,inactive,inactive,inactive,,inactive,,inactive,,,
C[N+]1(C)CCC(=C(c2ccccc2)c2ccccc2)CC1,inactive,inactive,,inactive,,,inactive,inactive,,inactive,inactive,inactive,inactive,inactive,inactive,,,inactive,inactive,
O=C(O)Cc1ccc(-c2ccccc2)cc1,inactive,inactive,,,,inactive,inactive,inactive,inactive,inactive,inactive,inactive,inactive,inactive,inactive,inactive,inactive,,,
COCc1c(C(C)C)nc(C(C)C)c(/C=C/[C@@H](O)C[C@@H](O)CC(=O)O)c1-c1ccc(F)cc1,inactive,inactive,,inactive,,inactive,inactive,inactive,inactive,,inactive,,inactive,,inactive,inactive,,,,
CCCCCCCCCCCC[N+](C)(C)CCCS(=O)(=O)[O-],inactive,,inactive,inactive,inactive,inactive,inactive,,inactive,,inactive,inactive,inactive,,,inactive,inactive,,,inactive
Cc1oc(C)c(C(=O)Nc2ccccc2)c1C,24.3 µM (active),inactive,,inactive,,inactive,inactive,inactive,inactive,,inactive,,inactive,inactive,,inactive,,,,24.5 µM (active)
C[C@@H]1C[C@H]2[C@@H]3CCC4=CC(=O)C=C[C@]4(C)[C@@]3(F)[C@@H](O)C[C@]2(C)[C@@]1(O)C(=O)CO,inactive,inactive,,inactive,inactive,,inactive,inactive,inactive,inactive,,inactive,,,,inactive,inactive,,,
CC(=O)Oc1ccc(C(=C2CCCCC2)c2ccc(OC(C)=O)cc2)cc1,inactive,inactive,,inactive,29.8 µM (active),inactive,inactive,,inactive,inactive,inactive,inactive,,,,,,inactive,inactive,
OC(CCCN1CCCCC1)(c1ccccc1)c1ccccc1,inactive,,inactive,inactive,inactive,inactive,inactive,inactive,inactive,inactive,,inactive,inactive,inactive,inactive,inactive,inactive,,,inactive
Oc1ccc(Nc2ccccc2)cc1,inactive,inactive,,,27.3 µM (active),inactive,inactive,inactive,inactive,,,inactive,inactive,,54.9 µM (active),inactive,,inactive,,19.5 µM (active)
C[C@]12CCC(=O)C=C1C=C[C@@H]1[C@@H]2CC[C@@]2(C)[C@H]1CC[C@@]21CCC(=O)O1,inactive,inactive,,inactive,11.9 µM (active),inactive,inactive,inactive,inactive,inactive,,inactive,,,inactive,inactive,inactive,,,
Cc1c(C(=O)NN2CCCCC2)nn(-c2ccc(Cl)cc2Cl)c1-c1ccc(Cl)cc1,inactive,inactive,,,,23.7 µM (active),,23.7 µM (active),,,33.5 µM (active),,,,,,,,inactive,
C[N+](C)(C)CCOC(N)=O,inactive,inactive,,inactive,inactive,inactive,inactive,inactive,inactive,inactive,inactive,inactive,inactive,inactive,inactive,inactive,inactive,inactive,inactive,
COC(=O)Nc1nc2ccc(C(=O)c3cccs3)cc2[nH]1,3.76 µM (active),inactive,,inactive,0.75 µM (active),,inactive,,,,,,inactive,,inactive,,,,inactive,
